Source: PubChem BioAssay
A selection: hits, their analogues and other compounds. The true share with any hit is near 32%.
CYP2C9 act: activators of human CYP2C9; 96,000 tested, 1.4% active; AID 1024; activation factor at 5 µM; recombinant CYP2C9, luciferin-H conversion, luminescence; hits give high values; factor 1 = untreated enzyme, 0 = blocked; P11712;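 active = activation factor of 2 or more for CYP2C9 at a 5 µM dose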
Target sequence (P11712 whole entry, looked up): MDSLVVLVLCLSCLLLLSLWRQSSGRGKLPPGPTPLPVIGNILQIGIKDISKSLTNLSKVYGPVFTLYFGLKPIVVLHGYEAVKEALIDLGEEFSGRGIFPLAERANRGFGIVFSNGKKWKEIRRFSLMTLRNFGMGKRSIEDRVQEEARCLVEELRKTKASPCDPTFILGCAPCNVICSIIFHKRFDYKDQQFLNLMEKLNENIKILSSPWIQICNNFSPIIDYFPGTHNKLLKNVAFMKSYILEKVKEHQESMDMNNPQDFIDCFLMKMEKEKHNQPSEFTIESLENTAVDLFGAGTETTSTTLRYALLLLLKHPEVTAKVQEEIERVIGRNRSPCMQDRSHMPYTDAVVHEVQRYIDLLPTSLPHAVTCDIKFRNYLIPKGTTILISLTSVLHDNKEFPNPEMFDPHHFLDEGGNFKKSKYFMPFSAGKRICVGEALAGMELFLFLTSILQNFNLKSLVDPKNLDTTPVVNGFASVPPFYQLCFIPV
CYP2C9 inh: inhibitors of human CYP2C9; P11712; CYP2C9 Supersomes, luciferin-H conversion, luminescence; inhibition, % at 5 µM; 96,000 tested, 20% active;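 active = blocking of liver enzyme CYP2C9 beyond about 50% at 5 µM, limit read from the data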
CYP2C19 inhib: blocks human cytochrome P450 2C19 | P33261 | CYP2C19 Supersomes, luciferin-H EGE luminescence, 30 min | inhibition, % at 5 µM | 96,000 tested, 21% active;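 active = CYP2C19 inhibition above a set limit at 5 µM in the primary screen, cut at about 50% in these data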
PostGolgi yeast: growth inhibition of a yeast mutant, post-Golgi transport screen. post-Golgi transport phenotypic cell assay. inhibition, % at 10 µM. 98,000 tested, 0.9% active;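 note: yeast cells grown in 1536-well plates; yeast grown about 18 h at 30C before absorbance read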
PostGolgi ctrl: growth of the yeast control strain, post-Golgi counter-screen; efflux-deficient yeast background strain, growth absorbance A615, 16 h; inhibition, % at 10 µM; 98,000 tested, 5% active; AID 738
CYP2C19 act: activators of human cytochrome P450 2C19; recombinant CYP2C19, luciferin-H EGE luminescence; hits give high values; 0 = fully inhibited enzyme, 1 = untreated enzyme; activation factor at 5 µM; 96,000 tested, under 10 active; AID 1025;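 active = activation factor of at least 2 at 5 µM in the primary screen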
Numbers stand for hits; – = inactive; · = not tested or not shown. Cut-off read from the data, not from the text of the source, unless noted: active = inhibition above about 30%; inactive = the rest.

SMILES	CYP2C9 act	CYP2C9 inh	CYP2C19 inhib	PostGolgi yeast	PostGolgi ctrl	CYP2C19 act
Cc1ccc(NC2=NCC(=O)N2c2ccc3c(c2)OCCO3)c(C)c1	·	·	·	–	–	·
O=C(COC(=O)C1CCC1)Nc1ccc(OC(F)F)cc1	–	–	86	–	–	–
COc1ccc(NC(=O)Nc2ccccc2C(=O)N2CCCC2)cc1	–	–	–	–	–	–
COCCn1cc(C(=O)N2CCN(C)CC2)c2c3ccccc3n(C)c2c1=O	–	–	–	–	–	–
Cc1ccc(-c2nnc3n2N=C(c2ccccc2Br)CS3)cc1	–	–	–	–	–	–
CCOc1ccccc1CNC(=O)CCNC(=O)Cn1ccc2ccccc2c1=O	–	–	–	–	–	–
OCCN(Cc1ccccc1)Cc1ccccc1Cl	–	–	81	–	–	–
Cc1ccc(S(=O)(=O)CCc2ccccn2)cc1	–	–	–	–	–	–
CC(NC(=O)c1cccnc1)c1ccc2c(c1)OCO2 (stereo not given)	–	–	–	–	–	–
CC1CCN(c2nc3ccc(C(=O)N4CCN(Cc5ccc6c(c5)OCO6)CC4)cc3s2)CC1	–	90	94	–	41	–
COc1ccc(-c2ccc(-c3noc(C(C)C)n3)c(OC)n2)cc1	–	72	66	–	–	–
c1ccc(NCn2cncn2)nc1	–	–	–	–	–	–
COc1ccc(Cl)cc1S(=O)(=O)N1CCN(C(=O)c2ccco2)CC1	–	–	94	–	–	–
COc1cc(C(=O)NCc2ccccn2)ccc1OCc1c(C)noc1C	–	–	–	–	–	–
Cc1cc(C(=O)NCc2cccs2)c(C)o1	–	–	50	–	–	–
C=CCNC(=O)c1c2c(nc3ccccc13)-c1ccccc1CC2	–	62	–	–	–	–
O=C(Cc1cccc2ccccc12)N/N=C/c1ccc(Sc2cccc3cccnc23)o1	–	82	53	–	–	–
Cc1occc1C(=O)NCCCc1ccccc1	–	–	–	–	–	–
Cc1ccc(CNC(=O)C2CC(c3ccccc3[N+](=O)[O-])=NO2)cc1 (stereo not given)	–	–	–	–	–	–
CCc1ccccc1N1C(=O)C2CC(C)=C(C)CC2C1=O (stereo not given)	–	51	–	–	–	–
COc1ccccc1CNC(=O)COC(=O)c1ccc(NC(N)=O)cc1	–	–	–	–	–	–
O=C(NCCCn1ccnc1)C(F)(F)C(F)(F)C(=O)NCCCn1ccnc1	–	97.7	–	–	–	–
O=C(CS(=O)(=O)Cc1ccccc1)N1CCN(Cc2ccc3c(c2)OCO3)CC1	–	–	–	–	–	–
O=C1C=C(NCc2ccco2)CC(c2ccc(Cl)cc2)C1 (stereo not given)	–	–	62	·	41	–
CC1=C(C(=O)OC(C)C)C(c2cccs2)n2ncnc2N1 (stereo not given)	–	–	–	–	–	–
SMILES	CYP2C9 act	CYP2C9 inh	CYP2C19 inhib	PostGolgi yeast	PostGolgi ctrl	CYP2C19 act
CCCc1c(C(=O)OCC)[nH]c2c1C(=O)CCC2	–	–	–	–	–	–
O=C(NCCO)c1ccc2[nH]c3ccccc3c2c1	–	–	91	–	–	–
c1ccc(N2CCN(Cc3nnnn3C3CCCCC3)CC2)cc1	–	87	64	–	–	–
COC(=O)c1cc(OC)c(OC)c(OC)c1N	–	–	64.2	–	–	–
CCCC(=O)N1CCCC(c2nc(-c3cccs3)no2)C1 (stereo not given)	–	–	–	–	–	–
O=C(CN1CCC(n2nnc3cc(C(F)(F)F)ccc32)CC1)Nc1ccc2c(c1)CCC2	–	79	54	–	–	–
Cc1csc(SCC(=O)Nc2cc(C(C)(C)C)nn2-c2ccccc2)n1	–	80	71	–	–	–
c1ccc(CN2CCN(c3nc4ccccc4c4ccccc34)CC2)cc1	–	91.7	–	–	–	–
CCN(CC(=O)NC(C)C)Cc1nc2sc3c(c2c(=O)[nH]1)CCC3	–	–	–	–	–	–
